# Screening data deposited in PubChem by National Center for Advancing Translational Sciences (NCATS).
# D1 antag: Antagonist of Human D 1 Dopamine Receptor: qHTS. HEK293 TREx D1 cells, calcium flux, dopamine EC80; stronger effect = lower value. activity change, negative = inhibition, % at 10 µM. 360,000 compounds, 3.2% hits. AID 504652, 2011; in the data active = activity change below about -30%; also: % is scaled to controls: 0 for no effect and ±100 for the full control effect
# Target sequence (P21728 whole entry, looked up): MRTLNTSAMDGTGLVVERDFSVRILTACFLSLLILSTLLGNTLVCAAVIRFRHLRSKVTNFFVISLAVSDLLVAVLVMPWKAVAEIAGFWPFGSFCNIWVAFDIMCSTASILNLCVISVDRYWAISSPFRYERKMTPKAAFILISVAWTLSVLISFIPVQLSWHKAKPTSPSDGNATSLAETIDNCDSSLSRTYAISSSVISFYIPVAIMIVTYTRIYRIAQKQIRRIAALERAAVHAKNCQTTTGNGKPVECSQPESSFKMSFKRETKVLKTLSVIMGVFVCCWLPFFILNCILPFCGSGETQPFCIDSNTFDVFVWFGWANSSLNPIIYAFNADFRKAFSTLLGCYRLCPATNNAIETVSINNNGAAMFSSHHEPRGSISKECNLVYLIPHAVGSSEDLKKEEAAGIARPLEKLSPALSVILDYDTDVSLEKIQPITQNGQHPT
#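 Tetracycline-induced HEK293 Trex D1 cells, force-coupled to calcium, dye-loaded; compounds added and read 180 s, then EC80 dopamine added and calcium flux tracked kinetically another 180 s.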
# D1 agonist: Allosteric Agonists of the Human D1 Dopamine Receptor: qHTS; D(1A) dopamine receptor (Homo sapiens), P21728; HEK293 T-REx D1 cells, calcium flux, agonist mode; activation, % at 2 µM; 360,000 compounds, 1% hits; in the data active = activation above about 30%; also: 0% is about no effect
#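 Inducible HEK293 T-REx D1 cells, force-coupled to calcium signalling, were plated at 4000 cells/well with tetracycline and held overnight at 30 C. After no-wash calcium dye loading, compound-evoked calcium rise over 180 s flagged agonists.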
# D1 potentiator: Potentiators of Human D1 Dopamine Receptor: qHTS; 360,000 compounds, 0.036% hits; HEK293 TREx D1 cells, calcium flux, dopamine EC20 potentiation; D(1A) dopamine receptor (Homo sapiens), P21728; AID 504651, 2011; potentiation, % at 10 µM; in the data active = potentiation above about 30%; also: 0% is about no effect
# D3 ag: qHTS of D3 Dopamine Receptor Agonist: qHTS | 410,000 compounds, 0.58% hits | D3R DiscoveRx beta-arrestin cells, luminescence, 90 min | D(3) dopamine receptor (Homo sapiens), P35462 | max activation, %; in the data active = max activation above about 30%; also: 0% is about no effect
#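 Cells at 1500/well, incubated overnight, then treated with pinned compounds (dopamine as control) for 90 min at 37 degrees C. DiscoveRx reagent added for 30 - 60 minutes at room temperature; luminescence read.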
# D3 antag: qHTS of D3 Dopamine Receptor Antagonist: qHTS | AID 652054, 2013 | D3R cells, DiscoveRx beta-arrestin luminescence, antagonist mode; stronger effect = lower value | 360,000 compounds, 2.5% hits | max response, negative = inhibition, % | D(3) dopamine receptor (Homo sapiens), P35462; in the data active = max response below about -50%; also: % is scaled to controls: 0 for no effect and ±100 for the full control effect
#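 Cells expressing the human receptor were seeded at 1500 cells/well, incubated overnight at 37 degrees C in 5% CO2, then exposed to library compounds with dopamine controls for 90 minutes at 37 degrees C before luminescent detection.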
# Numbers without * were called inactive; ? = inconclusive; . = not tested or not shown; ! = repeats disagree. An excerpt weighted towards active compounds, which were near 6% of everything screened.
SMILES,D1 antag,D1 agonist,D1 potentiator,D3 ag,D3 antag
CCOC(=O)C1=CN(Cc2cccc(I)c2)S(=O)(=O)N(C)C1C (stereo not drawn),.,.,.,-48.7,-66.5*
Cc1cc(C(F)F)n2ncc(C(=O)NC3CCCCCC3)c2n1,-18.2,-0.3,-4.8,-4.4,-52.4*
O=S(=O)(c1ccc2c(c1)OCCO2)N1CCN(S(=O)(=O)c2cc(F)c(F)cc2F)CC1,-5.3,3.2,1.6,.,.
Cc1cc(C)cc(NC(=O)CNS(=O)(=O)c2ccc3nc(C)sc3c2)c1,24.5,-1.9,-3.9,-4.3,.
COc1ccccc1-n1nnnc1SCC(=O)N(C)C1CCS(=O)(=O)C1 (stereo not drawn),-37.6*,1.0,-0.2,3.0,-15.9
O=C(CCNC(=O)c1ccccc1)Oc1ccc([N+](=O)[O-])cc1,-46.0*,6.4,-6.1,-10.7,0.0
COc1ccc(NC(=O)COc2cccc(C(F)(F)F)c2)cn1,1.6,0.5,0.1,-6.0,-2.2
COc1ccc(NC(=O)CSc2nc3ccccc3nc2N2CCC(C)CC2)cc1,-10.0,1.0,-1.5,-8.4,.
CC(C(=O)Nc1sc2c(c1C(=O)NCc1ccco1)CCCC2)N1C(=O)c2ccccc2C1=O (stereo not drawn),-15.8,-0.5,-6.0,-2.0,-64.9*
O=C1/C(=C/c2cccc(F)c2)Oc2cc(O)ccc21,-36.4*,34.5*,-5.1,11.4,7.4
Cc1cc(NC(=O)C2CCCN(S(=O)(=O)c3cccc4nonc34)C2)ccc1Br (stereo not drawn),2.2,2.1,-0.4,9.2,.
CN=C(NC)NCc1ccccc1,.,.,.,2.0,.
CCOC(=O)c1noc2ncn(CC(=O)Nc3cccc(C(F)(F)F)c3)c(=O)c12,0.9,4.7,0.8,-3.9,.
CC(=O)c1ccc(NC(=O)c2ccc3c(c2)nnn3C2CCCC2)cc1,17.7,5.5,-4.8,-8.4,.
Cc1cc2c(s1)c1cnn(Cc3ccc(C(C)(C)C)cc3)c(=O)c1n2C,6.8,4.1,-1.1,.,.
CCN(C(=O)CSc1nc2ccccc2n1CC(=O)NCc1ccc(OC)cc1)c1ccccc1,-1.9,35.4*,3.0,-4.8,.
C[C@@H](O)[C@H]1C(=O)N2C(C(=O)O)=C(S[C@@H]3CN[C@H](CNS(N)(=O)=O)C3)[C@H](C)[C@H]12,.,.,.,3.9,.
Cc1nn(-c2ccccc2)c(-n2cccc2)c1C(=O)NCCc1ccc(Cl)cc1,-29.5,67.6*,0.3,-22.4,.
Cc1cccc(CS(=O)(=O)c2ncc(Cl)c(C(=O)Nc3nc4ccc(F)cc4s3)n2)c1,-12.6,-0.7,-2.3,-16.8,.
O=C(COC(=O)CN1C(=O)c2ccccc2C1=O)Nc1ncc(Cl)cc1Cl,-7.0,0.4,-3.7,-6.7,0.0
CCCS(=O)(=O)N1CC(=O)N(c2cc(C)cc(C)c2)C(C)(C(=O)NC2CCCCCC2)C1 (stereo not drawn),-31.2*,-1.7,-0.5,-9.7,.
Cc1ccc(S(=O)(=O)N2CCCN(S(=O)(=O)c3ccc(C)cc3)CC2)cc1,-34.4*,12.1,-6.4,-1.1,6.8
CN(C)S(=O)(=O)N1C(=O)c2ccccc2C1=O,10.3,3.9,0.9,0.5,2.1
O=C(COC(=O)C1CCN(c2ccc(C(F)(F)F)cn2)CC1)c1ccc(F)cc1,-34.7*,43.2*,-6.8,-14.6,3.4
Cc1nn(-c2cccc(Cl)c2)c2nc(-c3ccco3)cc(C(=O)O)c12,2.1,0.4,-3.0,5.1,2.9
SMILES,D1 antag,D1 agonist,D1 potentiator,D3 ag,D3 antag
Cc1ccc(S(=O)(=O)N2C(=O)CCC2C(=O)Nc2ccc3c(c2)OCCO3)cc1 (stereo not drawn),-1.8,-0.1,-8.2,-6.1,-65.5*
COc1ccc(S(=O)(=O)NC2CCCCC2)cc1C(=O)N1CCCCC1,9.4,2.4,-3.5,2.4,-65.9*
O=Cc1cn(CCOc2ccccc2)c2ccccc12,-9.9,5.6,-4.3,-8.0,0.0
COc1ccc(C(=O)NC(=S)Nc2ccccc2F)cc1,-5.5,5.8,-2.9,-8.0,0.0
CCCSCCCNC(=O)C1CCCN(c2nn3cc(-c4ccc(OC)cc4)nc3s2)C1 (stereo not drawn),-8.3,0.5,-1.1,0.8,.
COc1cc2c(cc1OC)CN(C(=O)CCNC(=O)c1ccc(Br)cc1)CC2,3.7,0.4,-6.0,-29.3,1.8
CN(N)C(=S)Nc1ccc(F)cc1,-3.7,0.9,-1.9,37.1*,-12.5
Oc1ccc(N2CCN(Cc3cc4c(cc3Br)OCCO4)CC2)cc1,1.4,5.2,3.0,-17.5,-86.5*
Cc1ccc(CNCCC2=CCCCC2)cc1,3.1,1.8,-3.7,-50.4,-67.5*
COc1cc(CNC(=O)c2ccc3nc(Cc4ccccc4)oc3c2)cc(OC)c1OC,-8.1,12.5,-3.0,5.7,.
CCN(CCN(C)C)C(=O)Cn1ncc2c1-c1cc(C)ccc1OC2,-33.2*,2.5,-1.1,-4.5,-14.8
COc1ccc(C(=O)NC(=S)NNC(=O)c2ccccc2O)cc1,-7.2,24.4,-8.2,37.7*,17.2
O=C(Nc1ccc(Oc2cccnc2)cc1)C1CCCCN1Cc1ccc(CO)o1 (stereo not drawn),0.6,2.2,0.8,-10.5,-2.4
CN(C)CCOc1ccc2ccccc2c1,-0.3,5.7,-3.7,-9.1,-18.6
Cc1ccc(CN(C)C(=O)c2cccc(S(=O)(=O)N3CCc4ccccc43)c2)cc1,.,.,.,-19.2,-52.4*
O=c1cc(CSc2ccccc2)[nH]c(=S)[nH]1,-0.9,1.1,-2.1,-8.9,-95.2*
COc1cccc(-n2c(=O)c3cc(OC)c(OC)cc3n(CC(=O)Nc3ccc(F)cc3)c2=O)c1,-15.4,0.1,-0.8,-3.1,.
Cc1noc(/C=C/c2ccc(-c3ccccc3Cl)o2)c1[N+](=O)[O-],-3.6,133.5*,1.6,5.4,0.7
Cc1nn(CCCC(=O)Nc2cc(Oc3ccc(F)cc3)cc([N+](=O)[O-])c2)c(C)c1[N+](=O)[O-],-36.0*,8.6,-2.5,4.2,-12.2
Cc1cccc(C(=O)Nc2cc(S(=O)(=O)N3CCOCC3)ccc2N2CCCC2)c1,-1.8,5.3,-5.2,4.5,27.9
CC(C)c1ccc(OC(=O)c2cccc(S(=O)(=O)N3CCN(C)CC3)c2)cc1,-28.4,8.6,-12.0,-7.6,-8.3
Nc1ccccc1SC(CC(=O)c1ccccc1)c1cccc([N+](=O)[O-])c1 (stereo not drawn),.,.,.,-6.6,?
CCOC(=O)Cn1c(=O)n(C2CCCCC2)c2nc(-c3c(F)cccc3Cl)nc(C(N)=O)c21,0.6,4.6,-0.9,-8.4,.
CC1CCC(N2CC(=O)N(C3CCCCC3)C(c3ccc(Cl)cc3)C2=O)CC1 (stereo not drawn),6.9,-4.3,0.2,3.4,.
